According to PubChem BioAssay (EPA / NIEHS):
Values joined by “and” are separate entries in the source; they are usually repeats but may differ in a detail not shown here. Equal entries are not always repeated. Some compounds were tested as several samples or in several runs, with calls that do not always agree. Active and inactive are the calls of the source. The calls were made as follows: active = hit-call score of the fitted dose curve at least 0.9, where 1 is the maximum; inactive = score below 0.9.

Legend:
Settings in all cases: primary human HUVEC with PBMC; actives raise or lower the signal
[1] = read-out: Monocyte Chemoattractant Protein-1 (MCP1), CCL2 (gene 6347); assay: BSK_LPS_MCP1: BioMAP Diversity Plus: LPS Assay for Monocyte Chemoattractant Protein-1 (MCP1) Biomarker Activity (AID 2283081);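 as to AC50: co-culture stimulated with LPS; secreted MCP-1 protein quantified by ELISA in culture supernatant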
How it was run: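 Values derive from bidirectional fitting against DMSO of ELISA-measured MCP-1 in a human primary endothelial and mononuclear cell co-culture, 24 h after chemical addition under LPS activation.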

[2] = BSK_LPS_PGE2: BioMAP Diversity Plus: LPS Assay for Prostaglandin E2 (PGE2) Biomarker Activity (AID 2283082);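 as to AC50: secreted prostaglandin E2 measured by ELISA in LPS-stimulated co-culture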
How it was run: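 Primary human endothelial cells and blood mononuclear cells, co-cultured with LPS, receive test chemical; PGE2 ELISA follows at 24 h, with SRB-stained parallel cultures flagging cytotoxicity.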

[3] = read-out: Macrophage colony-stimulating factor (MCSF), CSF1 (gene 1435); assay: BSK_LPS_MCSF: BioMAP Diversity Plus: LPS Assay for Macrophage colony-stimulating factor (MCSF) Biomarker Activity (AID 2283083)
How it was run: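 Bidirectional fit versus DMSO of ELISA-measured M-CSF in co-cultured human umbilical vein endothelial cells and PBMC, sampled 24 h after dosing.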

[4] = read-out: Tissue Factor, F3 (gene 2152); assay: BSK_LPS_TissueFactor: BioMAP Diversity Plus: LPS Assay for Tissue Factor Biomarker Activity (AID 2283084)
How it was run: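 Read-out: CD142 ELISA, 24 h. System: LPS-driven human endothelial/PBMC co-culture. Analysis: up- or down-signal fitted against DMSO.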

[5] = read-out: Tumor necrosis factor (Homo sapiens) (UniProt P01375); assay: BSK_LPS_TNFa: BioMAP Diversity Plus: LPS Assay for Tumour Necrosis Factor alpha (TNFa) Biomarker Activity (AID 2283085);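 as to AC50: TNFa protein level quantified by ELISA in the co-culture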
How it was run: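 ELISA-based TNFa endpoint in a human endothelial–PBMC co-culture sampled 24 h post-exposure. Curves were fitted in both directions using DMSO as baseline of activity.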

[6] = read-out: Vascular cell adhesion molecule 1 (VCAM1), VCAM1 (gene 7412); assay: BSK_LPS_VCAM1: BioMAP Diversity Plus: LPS Assay for Vascular cell adhesion molecule 1 (VCAM1) Biomarker Activity (AID 2283086)
How it was run: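 Measured by ELISA: VCAM-1 in LPS-activated HUVEC/PBMC co-cultures 24 h after treatment. Values reflect bidirectional fitting with DMSO as baseline.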

[7] = read-out: CD38, CD38 (gene 952); assay: BSK_SAg_CD38: BioMAP Diversity Plus: SAg Assay for CD38 Biomarker Activity (AID 2283087)
How it was run: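 Measures CD38 on a human endothelial/PBMC co-culture driven by SEB and TSST-1, 24 h after compound exposure, using ELISA with fluorescence detection; DMSO defines baseline for bidirectional curve fitting.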

[8] = read-out: CD40, CD40 (gene 958); assay: BSK_SAg_CD40: BioMAP Diversity Plus: SAg Assay for CD40 Biomarker Activity (AID 2283088)
How it was run: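 Endpoint derived by fitting increases or decreases versus DMSO controls. CD40 is detected by fluorescence ELISA in a human vascular co-culture of endothelium and PBMC at 24 h.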

[9] = read-out: Monocyte Chemoattractant Protein-1 (MCP1), CCL2 (gene 6347); assay: BSK_SAg_MCP1: BioMAP Diversity Plus: SAg Assay for Monocyte Chemoattractant Protein-1 (MCP1) Biomarker Activity (AID 2283090)
How it was run: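 Values derive from bidirectional fitting of ELISA-measured MCP1 against DMSO controls. Readings were taken 24 h after dosing human vascular endothelial cells co-cultured with peripheral blood mononuclear cells under superantigen stimulation.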

[10] = read-out: CD69, CD69 (gene 969); assay: BSK_SAg_CD69: BioMAP Diversity Plus: SAg Assay for CD69 Biomarker Activity (AID 2283089);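 as to AC50: cell surface CD69 protein quantified by ELISA with fluorescence detection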
How it was run: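 Endothelial/PBMC co-culture; chemical added; 24 h incubation; CD69 ELISA with fluorescence detection; bidirectional fit vs DMSO.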

Measured: AC50

Chain of Tumor necrosis factor (Homo sapiens) (P01375 whole entry, looked up): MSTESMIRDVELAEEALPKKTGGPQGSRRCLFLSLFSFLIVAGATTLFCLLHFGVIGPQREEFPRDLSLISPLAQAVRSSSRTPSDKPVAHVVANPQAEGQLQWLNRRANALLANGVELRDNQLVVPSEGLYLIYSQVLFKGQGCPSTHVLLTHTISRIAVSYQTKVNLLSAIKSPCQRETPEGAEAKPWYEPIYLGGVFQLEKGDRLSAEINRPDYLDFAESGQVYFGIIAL

CC(C)(C)c1cc(CCC(=O)NCCCCCCNC(=O)CCc2cc(C(C)(C)C)c(O)c(C(C)(C)C)c2)cc(C(C)(C)C)c1O
inactive: [1] | [2] | [3] | [4] | [5] | [6] | [7] | [8] | [9]

O=S(=O)(OCC(F)(F)F)C(F)(F)C(F)(F)C(F)(F)C(F)(F)F
active: [1] 20.6 µM | [4] 9.88 µM | [5] 43.7 µM and 16.3 µM
inactive: [1] | [2] | [3] | [4] | [6] | [7] | [8] | [10] | [9]

O=C(Cl)C(F)(F)C(F)(F)C(F)(F)C(F)(F)C(F)(F)C(F)(F)C(F)(F)F
inactive: [1] | [2] | [3] | [4] | [5] | [6] | [7] | [8] | [10] | [9]

CNS(=O)(=O)C(F)(F)C(F)(F)C(F)(F)C(F)(F)C(F)(F)C(F)(F)C(F)(F)C(F)(F)F
inactive: [1] | [2] | [3] | [4] | [5] | [6] | [7] | [8] | [9]

CCN(CCO)S(=O)(=O)C(F)(F)C(F)(F)C(F)(F)C(F)(F)C(F)(F)C(F)(F)C(F)(F)C(F)(F)F
active: [1] 21.8 µM | [3] 7700 nM | [4] 10.8 µM and 15 µM | [6] 30 µM and 35.9 µM | [7] 35.9 µM and 29.9 µM | [10] 9.85 µM | [9] 18.8 µM and 18.3 µM
inactive: [1] | [2] | [3] | [5] | [10]

OC(O)C(F)(F)C(F)(F)F
inactive: [1] | [2] | [3] | [4] | [5] | [6] | [7] | [8] | [10] | [9]

CN(C(=O)C(F)(F)C(F)(F)C(F)(F)F)[Si](C)(C)C
inactive: [1] | [2] | [3] | [4] | [5] | [6] | [7] | [8] | [9]

O=C(O)C(F)(F)C(F)(F)C(F)(F)OC(F)(C(F)(F)F)C(F)(F)F
inactive: [1] | [2] | [3] | [4] | [5] | [6] | [7] | [8] | [9]

NC(=O)C(F)(F)C(F)(F)C(F)(F)C(F)(F)C(N)=O
active: [3] 393 nM
inactive: [1] | [2] | [3] | [4] | [5] | [6] | [7] | [8] | [9]

C=CC(=O)OCC(F)(F)C(F)(F)C(F)(F)C(F)(F)C(F)(F)C(F)(F)C(F)(F)C(F)F
inactive: [1] | [2] | [3] | [4] | [5] | [6] | [7] | [10] | [9]
active: [2] 13.9 µM

OCCCC(F)(F)C(F)(F)C(F)(F)C(F)(F)C(F)(F)C(F)(F)C(F)(F)C(F)(F)F
inactive: [2]
active: [1] 29.9 µM and 44.8 µM | [3] 44.2 µM and 22.5 µM | [4] 39.3 µM and 23.2 µM | [5] 29.7 µM and 19.9 µM | [6] 41.4 µM and 23.6 µM | [7] 44.8 µM and 26 µM | [8] 43.8 µM and 45.5 µM | [9] 23.2 µM and 51.9 µM

OCC(F)(F)C(F)(F)C(F)(F)C(F)(F)C(F)(F)C(F)(F)CO
inactive: [1] | [2] | [3] | [4] | [5] | [6] | [7] | [10] | [9]
active: [5] 1.9 µM

C=C(C)C(=O)OCC(F)(F)C(F)(F)C(F)(F)C(F)F
active: [3] 646 nM
inactive: [1] | [2] | [3] | [4] | [5] | [6] | [7] | [8] | [9]

CCOC(=O)CC(=O)C(F)(F)C(F)(F)F
inactive: [1] | [2] | [3] | [4] | [5] | [6] | [7] | [8] | [10] | [9]

OCC(O)CC(F)(F)C(F)(F)C(F)(F)C(F)(F)C(F)(F)C(F)(F)C(F)(F)C(F)(F)F (stereo not drawn)
inactive: [1] | [2] | [3] | [4] | [5] | [6] | [7] | [8] | [9]
